Only some compounds are listed: those with a hit (about 3.3% of all), similar ones and a draw of the others.
rCAG binder: binds r(CAG) RNA repeats | inhibition, % at 3 µM | r(CAG) RNA repeat, TO-PRO-1 dye displacement fluorescence | AID 651821 | 370,000 tested, 1.3% active;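 active = inhibition above the plate cutoff, the mean of all test compounds on that plate plus 3 SD, cut at about 35% in these data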;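 note: higher means more dye released from RNA so lower well fluorescence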
TLR4 MyD88 comp: blocks binding of human TLR4 to MyD88; 200,000 tested, 0.18% active; HeLa CL3-4 TLR4/MyD88 BLA complementation, FRET ratio; inhibition, % at 8.4 µM; O00206+Q99836; in the data active = inhibition above about 25%
TLR9-MyD88 inh: inhibitors of human TLR9-MyD88 binding. Q9NR96+Q99836. CHO BLA complementation TLR9-MyD88, CCF4 FRET ratio. inhibition, % at 4.98 µM. 340,000 tested, 0.21% active. AID 504734;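 active = inhibition above the mean over all tested compounds plus 3 SD, cut at about 21% in these data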
ABHD5-PLIN5 inh: inhibitors of human ABHD5-perilipin-5 interaction; 360,000 tested, 0.78% active; inhibition, % at 4 µM; Split G. princeps luciferase complementation, luminescence, 4 h;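 active = inhibition above the mean inhibition across every tested compound plus 3 SD, cut at about 22% in these data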
NOD2-RIPK2 inh: NOD2-RIPK2 protein interaction inhibition. O43353. CHO BLA complementation NOD2-RIPK2, CCF4 ratio. inhibition, % at 4.98 µM. 360,000 tested, 0.38% active; in the data active = inhibition above about 21%
PRMT1 FP inh: inhibitors of human PRMT1; Q99873; recombinant PRMT1, activity-based probe fluorescence polarization; inhibition, % at 2.79 µM; 370,000 tested, 1.3% active; AID 652257;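 active = inhibition above about 21% made by adding two undisclosed values, limit read from the data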
ABHD5 PLIN5 conf: confirmation of human ABHD5-PLIN5 interaction inhibitors. shares compounds with ABHD5-PLIN5 inh. biochemical ABHD5-PLIN5 interaction, luminescence. inhibition, % at 4 µM. 2,200 tested, 67% active. AID 651612; in the data active = inhibition above about 23%
HNF4 split-luc: counter-screen for ABHD5-PLIN5 inhibitors: HNF4 split-luciferase | shares compounds with ABHD5-PLIN5 inh | HNF4 dimerization, luminescence, biochemical | inhibition, % at 4 µM | 2,200 tested, 77% active | AID 651674;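 active = mean inhibition across replicate wells exceeding the computed hit threshold, cut at about 13% in these data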;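 note: light from luciferase halves that rejoin when HNF4 fusion proteins dimerize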
Hits are given with their value; 0 = inactive; - = no result shown.

SMILES	rCAG binder	TLR4 MyD88 comp	TLR9-MyD88 inh	ABHD5-PLIN5 inh	NOD2-RIPK2 inh	PRMT1 FP inh	ABHD5 PLIN5 conf	HNF4 split-luc
CC(C(=O)Nc1ccc2c(c1)OCO2)N1CCC(N2CCCCC2)CC1 (configuration not stated)	0	-	0	0	0	0	-	-
CSc1ncnc2c1ncn2CCCNCc1ccccn1	0	-	0	0	0	0	-	-
O=C(Nc1ccccc1F)c1csc([C@@H]2C[C@H](O)[C@@H](CO)O2)n1	0	-	-	0	0	0	-	-
CN1CCN(CCCNC(=O)c2ccc(/C=C3\Sc4ccccc4N(Cc4ccccc4F)C3=O)cc2)CC1	0	0	0	32.7	0	0	0	0
CCOC(=O)Nc1ccc2c(c1)N(C(=O)CCN1CCOCC1)c1ccccc1S2=O (configuration not stated)	0	0	0	27	0	0	0	42
CN(CC(=O)O)Cc1oc(CO)cc(=O)c1O	0	-	0	0	0	0	-	-
Cc1cc(=O)oc2c(C(=O)/C=C\c3cccs3)c(O)ccc12	0	0	0	39.1	0	0	39.1	45.4
O=S(=O)(/N=S1/CC=CCN1S(=O)(=O)c1ccccc1)c1ccccc1 (configuration not stated)	-	0	0	71	0	-	60	101
CCCCCCC=C1CCC(CN2CCCC2)C1=O (configuration not stated)	0	-	-	25	0	0	84	28
COc1cc(/C=C/c2cc(C(F)(F)F)[nH]c(=O)n2)cc(OC)c1OC	0	0	0	31	0	0	47	43
O=C(/C=C/c1cccnc1)c1ccccc1O	0	-	0	0	0	0	-	-
O=C(C=Cc1ccco1)c1ccc([N+](=O)[O-])cc1	0	-	0	35	0	23	47	42
COc1ccc(NC(=O)N(C)C[C@H]2OCCCC[C@@H](C)Oc3ccc(NC(=O)c4ccccc4)cc3C(=O)N([C@H](C)CO)C[C@@H]2C)cc1	0	-	0	0	0	0	-	-
COC(=O)c1ccc(NC(=O)CCc2nnc3ccc(NCc4ccco4)nn23)cc1	0	-	0	57	0	0	0	14
O=C(OCn1ncc(Cl)c(Cl)c1=O)c1ccc(C(F)(F)F)cc1	0	0	0	0	0	0	-	-
CC(C)(C)c1ccc(/C=C(\C#N)C(=O)NC2CC2)cc1	0	-	-	28	0	0	47	35
CCOc1cc(NC(=S)NC)c(OCC)cc1NC(=O)c1ccc(OC)cc1	0	0	0	0	0	0	-	-
CC(=O)/C=C1/C(=O)Nc2ccccc21	0	0	0	44.1	0	0	71.3	80.7
O=C(O)c1ccc(Cl)c(NC(=S)NC(=O)c2cccc(COc3ccccc3)c2)c1	0	-	0	0	0	0	-	-
Cn1cnc([N+](=O)[O-])c1S(=O)(=O)Nc1ccccc1	0	-	0	0	0	0	-	-
NC1=NC(=O)/C(=C\c2cc([N+](=O)[O-])ccc2Cl)S1	0	0	0	25	0	0	24	19
O=C1C(=Cc2ccccn2)CCc2ccccc21	0	-	0	25	0	0	60	46
Cc1cc(C)cc(CC(=O)N2CCC2(C)C(=O)NS(=O)(=O)c2cccc(OC(F)F)c2)c1 (configuration not stated)	0	-	-	0	0	0	-	-
O=C(COC(=O)c1ccc(O)cc1)NC1CCCCCCC1	0	-	0	0	0	0	-	-
CSc1nc2ccccc2cc1/C=C(\C#N)c1cccc(C)c1	0	0	0	48.6	0	0	0	0
SMILES	rCAG binder	TLR4 MyD88 comp	TLR9-MyD88 inh	ABHD5-PLIN5 inh	NOD2-RIPK2 inh	PRMT1 FP inh	ABHD5 PLIN5 conf	HNF4 split-luc
N#CC1c2ccccc2C=CN1C(=O)N(c1ccccc1)c1ccccc1 (configuration not stated)	0	-	0	36	0	0	32	34
CCN1CCN(CCNC(=O)c2ccc3c(c2)N(Cc2ccc(F)cc2)C(=O)/C(=C/c2ccccc2)S3)CC1	0	0	0	23.6	0	0	0	0
Cc1ccc(Oc2c(C(N)=O)cc([N+](=O)[O-])cc2[N+](=O)[O-])cc1	0	0	0	63.1	0	0	94.7	74.1
O=C(N/N=C/C(Br)=C/c1ccccc1)c1cc(-c2ccco2)[nH]n1	0	0	0	25	0	0	22	72
CCCC(=O)NC(NC(=S)Nc1c(C)n(C)n(-c2ccccc2)c1=O)C(Cl)(Cl)Cl (configuration not stated)	0	0	0	0	0	0	-	-
CCc1ccc(/C=C(\Cl)c2nc3cc(Cl)ccc3c(=O)[nH]2)cc1	0	0	0	0	0	0	-	-
O=C(/C=C\c1ccccc1OC(=O)c1ccccc1F)c1cc2ccccc2o1	0	0	0	70	0	0	100	98
CN(C)c1ccc(-n2cccc2/C=C/[N+](=O)[O-])cc1	0	0	0	52.3	0	0	81.6	71.4
COC(=O)[C@H](CCSC)NC(=O)Nc1cccc(Br)c1	0	-	0	0	0	0	-	-
COc1cc(/C=C/C(=O)OC[C@H]2O[C@H](OC3(CO)OC(CO)C(O)C3O)[C@H](O)[C@@H](O)[C@@H]2O)ccc1O (some centres not stated)	0	-	0	0	0	0	-	-
CCCCC[C@@H](C)N1C[C@@H](COCc2ccccc2)Oc2cc(N3CC[C@@H](N(C)C)C3)ccc2S1(=O)=O	0	-	-	28	0	0	0	0
COc1ccc(C2C(C(=O)N3CCOCC3)CC(=O)N2c2ccc(OC)cc2)cc1 (configuration not stated)	0	-	-	-	-	0	-	-
O=C(NCCCN1CCOCC1)c1sc2cc([N+](=O)[O-])ccc2c1Cl	-	0	0	24	0	-	0	66
CCOC(=O)c1cnc2c(C)cccc2c1NCc1ccco1	0	0	0	23.9	0	0	0	0
CCOc1ccc(C(=O)CC(NCc2cccs2)C(=O)O)cc1 (configuration not stated)	0	0	0	57	0	0	91	110
COc1ccc(NC(=O)NCCc2c[nH]c3ccccc23)c(OC)c1	0	-	0	0	0	0	-	-
CC(C)[C@H](NC(=O)c1ccccc1)C(=O)OCC(=O)Nc1ncc(Cl)cc1Cl	0	-	0	0	0	0	-	-
C(=C\c1ccccc1)/CSc1nnc(-c2ccccn2)n1Cc1ccco1	0	0	0	34	0	0	0	44
CC(=O)Nc1ccc(NC(=O)CSc2nnc(-c3ccco3)o2)cc1	0	0	0	0	0	0	-	-
CC(C)CC1NC(=O)c2cc3ccccc3cc2-n2c1nc1ccc(F)cc1c2=O (configuration not stated)	0	-	0	0	0	0	-	-
O=Cc1ccc(C(=O)OCC(=O)NCc2ccco2)cc1	0	-	0	0	0	0	-	-
COC(=O)c1ccc(C2/C(=C(/O)c3ccc(OC)cc3)C(=O)C(=O)N2Cc2ccco2)cc1 (configuration not stated)	0	0	0	0	0	0	-	-

High-throughput results deposited in PubChem BioAssay by The Scripps Research Institute Molecular Screening Center.
